Experimental data from publication PMC13541613, “GHT-SELEX demonstrates unexpectedly high intrinsic sequence specificity and complex DNA binding of many human transcription factors”.

Legend:
Test in all cases: HT-SELEX; 20 mM HEPES pH 7, 140 mM KCl, 5 mM NaCl, 1 mM K2HPO4, 2 mM MgSO4, 100 uM EGTA, ZnSO4, 0.1% Tween20; room temperature, 1 h; high values mean tight binding
Conditions in all cases: protein: ivt; tags: eGFP (N-terminal); dsDNA, one strand shown
ZNF721 full-length = ZNF721 full-length (Homo sapiens, UniProt Q8TF20-2 1-923)
Summary of the method: (§1)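 In HEPES/KCl low-stringency buffer with Tween20, a bead-immobilised tagged transcription factor (full-length or DNA-binding-domain fragment, from HEK293 lysate or cell-free extract) was incubated with a randomized 40-base DNA library for 1 h at room temperature. DNA retained after washing was heat-eluted, amplified by PCR over successive cycles and Illumina-sequenced, giving ~3 million 60 bp reads per sample. The reported binding signal, a relative k-mer count in those selected reads, rises with tighter binding.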

ZNF721 DBD1 = ZNF721 DBD1 (Homo sapiens, UniProt Q8TF20-2 29-461)
Summary of the method: as §1

ZNF721 DBD2 = ZNF721 DBD2 (Homo sapiens, UniProt Q8TF20-2 395-923)
Summary of the method: as §1

ZNF721 DBD1, sequence (Q8TF20 17-449): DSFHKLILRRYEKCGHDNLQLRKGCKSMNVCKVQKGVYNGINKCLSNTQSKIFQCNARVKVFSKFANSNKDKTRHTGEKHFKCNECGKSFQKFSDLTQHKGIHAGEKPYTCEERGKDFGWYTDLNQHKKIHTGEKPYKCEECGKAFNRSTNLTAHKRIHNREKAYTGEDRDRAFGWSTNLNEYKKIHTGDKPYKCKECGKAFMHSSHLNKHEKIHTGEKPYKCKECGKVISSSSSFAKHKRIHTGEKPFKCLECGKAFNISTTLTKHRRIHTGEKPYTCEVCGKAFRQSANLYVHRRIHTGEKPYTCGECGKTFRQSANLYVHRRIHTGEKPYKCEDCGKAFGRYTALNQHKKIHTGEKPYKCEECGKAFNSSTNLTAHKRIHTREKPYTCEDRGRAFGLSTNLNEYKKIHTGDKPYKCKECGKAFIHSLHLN
ZNF721 DBD2, sequence (Q8TF20 383-911): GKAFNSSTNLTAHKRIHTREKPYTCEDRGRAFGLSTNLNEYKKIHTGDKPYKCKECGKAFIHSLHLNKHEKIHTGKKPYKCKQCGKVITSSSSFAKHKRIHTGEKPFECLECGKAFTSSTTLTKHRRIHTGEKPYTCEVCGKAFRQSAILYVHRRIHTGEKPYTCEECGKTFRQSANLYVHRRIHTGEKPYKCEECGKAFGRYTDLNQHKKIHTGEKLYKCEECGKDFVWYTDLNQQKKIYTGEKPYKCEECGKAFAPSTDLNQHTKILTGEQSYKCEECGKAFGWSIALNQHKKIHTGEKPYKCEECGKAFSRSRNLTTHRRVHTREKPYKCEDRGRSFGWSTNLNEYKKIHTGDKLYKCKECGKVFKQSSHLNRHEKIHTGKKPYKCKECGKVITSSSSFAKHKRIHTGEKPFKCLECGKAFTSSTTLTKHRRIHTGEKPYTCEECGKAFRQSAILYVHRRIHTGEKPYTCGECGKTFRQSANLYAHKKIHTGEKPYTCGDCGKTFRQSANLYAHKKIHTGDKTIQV
ZNF721 full-length, sequence (Q8TF20 other isoform, or with tags, fused parts or gaps): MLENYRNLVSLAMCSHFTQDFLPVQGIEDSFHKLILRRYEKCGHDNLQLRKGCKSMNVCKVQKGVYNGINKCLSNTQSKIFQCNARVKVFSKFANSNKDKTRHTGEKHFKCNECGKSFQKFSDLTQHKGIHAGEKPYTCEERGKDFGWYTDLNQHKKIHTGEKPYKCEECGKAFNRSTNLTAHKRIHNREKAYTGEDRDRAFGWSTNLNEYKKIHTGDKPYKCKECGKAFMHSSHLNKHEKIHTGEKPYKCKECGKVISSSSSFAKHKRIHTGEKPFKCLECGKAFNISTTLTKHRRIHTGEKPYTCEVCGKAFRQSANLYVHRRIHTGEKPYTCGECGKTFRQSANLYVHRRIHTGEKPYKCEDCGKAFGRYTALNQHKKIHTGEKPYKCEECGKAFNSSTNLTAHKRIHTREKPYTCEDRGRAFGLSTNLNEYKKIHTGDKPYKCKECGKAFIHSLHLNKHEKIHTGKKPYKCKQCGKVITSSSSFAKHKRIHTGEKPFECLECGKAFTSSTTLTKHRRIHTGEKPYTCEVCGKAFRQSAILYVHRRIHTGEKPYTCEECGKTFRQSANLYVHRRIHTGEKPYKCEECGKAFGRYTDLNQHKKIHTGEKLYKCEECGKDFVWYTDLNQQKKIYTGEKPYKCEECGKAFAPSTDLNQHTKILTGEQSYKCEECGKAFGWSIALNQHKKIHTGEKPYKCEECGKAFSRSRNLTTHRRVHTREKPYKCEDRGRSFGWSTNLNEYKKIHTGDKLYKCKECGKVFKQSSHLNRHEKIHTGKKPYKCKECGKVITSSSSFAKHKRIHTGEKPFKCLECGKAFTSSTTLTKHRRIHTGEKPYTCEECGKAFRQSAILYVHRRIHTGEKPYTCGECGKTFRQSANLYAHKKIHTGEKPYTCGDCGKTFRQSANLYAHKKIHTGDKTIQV

| Sequence | binding signal (ZNF721 full-length) | binding signal (ZNF721 DBD1) | binding signal (ZNF721 DBD2) |
| --- | --- | --- | --- |
| CCACCCACCC | 0.415 relative 10-mer count | 0.0173 relative 10-mer count | 0.00587 relative 10-mer count |
| CCCCTCCCTC | 0.159 relative 10-mer count | 0.00789 relative 10-mer count | 0.00336 relative 10-mer count |
| CCCTCTCCCC | 0.11 relative 10-mer count | 0.00564 relative 10-mer count | 0.00228 relative 10-mer count |
| CCGTCCCCCC | 0.15 relative 10-mer count | 0.00693 relative 10-mer count | 0.00192 relative 10-mer count |
| AAAAAAAGCA | 0.612 relative 10-mer count | 0.037 relative 10-mer count | 0.246 relative 10-mer count |
| CACCCACCTC | 0.109 relative 10-mer count | 0.00518 relative 10-mer count | 0.00312 relative 10-mer count |
| AGGGCGGGGG | 0.14 relative 10-mer count | 0.0056 relative 10-mer count | 0.00276 relative 10-mer count |
| CCCTCCCCCG | 0.145 relative 10-mer count | 0.00555 relative 10-mer count | 0.00467 relative 10-mer count |
| CACCTCCCCC | 0.188 relative 10-mer count | 0.00798 relative 10-mer count | 0.00443 relative 10-mer count |
| CCCGCCCCCC | 0.264 relative 10-mer count | 0.00982 relative 10-mer count | 0.0018 relative 10-mer count |
| CCCCCACCAC | 0.312 relative 10-mer count | 0.0133 relative 10-mer count | 0.00707 relative 10-mer count |
